Some of the results follow. Values without a mark were called inactive. Activity calls are given as the source filed them.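 The calls were made as follows: active = percent activation above the mean of DMSO-only control wells plus 3 SD of those wells (cut at about 18% in these data); inactive = the rest.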
Target: Neuropeptide Y receptor type 1 (Homo sapiens) (UniProt P25929)
Assay: NPY-Y1 direct agonists without NPY, confirmation, counter-screen for NPY-Y1 potentiator project, cell-based, fluorescence (AID 1697);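 also: cells challenged with isoproterenol plus Ro 20-1724 with no NPY in test wells; Y1 agonism lowers isoproterenol-driven cAMP and reduces probe fluorescence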
Details: HEK293 Y1-CNGC, membrane potential fluorescence, agonist mode; at 3.6 µM; hits give high values

Neuropeptide Y receptor type 1 (Homo sapiens), sequence (P25929 whole entry, looked up): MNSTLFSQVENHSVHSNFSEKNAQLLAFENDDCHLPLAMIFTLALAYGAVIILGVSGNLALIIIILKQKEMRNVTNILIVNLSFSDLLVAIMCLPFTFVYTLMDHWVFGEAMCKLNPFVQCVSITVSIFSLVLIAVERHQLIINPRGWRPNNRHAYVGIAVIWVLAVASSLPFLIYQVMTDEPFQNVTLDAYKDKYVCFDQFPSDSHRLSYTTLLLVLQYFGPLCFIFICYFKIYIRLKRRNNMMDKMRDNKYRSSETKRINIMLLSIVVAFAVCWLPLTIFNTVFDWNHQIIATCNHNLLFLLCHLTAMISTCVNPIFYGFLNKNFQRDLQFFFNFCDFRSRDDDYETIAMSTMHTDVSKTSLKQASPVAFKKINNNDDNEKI

O=C(Nc1ccccc1C(F)(F)F)c1cc(-c2ccc(O)cc2)on1
activation: 9.5%

CC(=O)c1ccc(NC(=O)C2CC(=O)Nc3nc4ccccc4n32)cc1 (stereo unspecified)
activation: 38% (active)

CSc1nc(-c2ccco2)nn1C(=O)c1ccccc1Cl
activation: 28.5% (active)

Cc1cccc(OCC(O)CN2CCN(CCN3C(=O)c4cccc5cccc(c45)C3=O)CC2)c1C (stereo unspecified)
activation: 45.1% (active)

CC1=C/C(=N\OS(=O)(=O)c2ccccc2)C=CC1=O
activation: 14.2%

Cc1ccccc1NCC(=O)N/N=C\c1ccc([N+](=O)[O-])s1
activation: 40% (active)

COC(=O)c1sc(-c2ccc(C(C)(C)C)cc2)cc1NC(=O)/C=C/C(=O)O
activation: 26.9% (active)

COC(=O)c1ccc(NC(=O)CN(c2ccc(C)cc2)S(=O)(=O)c2c(C)n[nH]c2C)cc1
activation: 45.3% (active)

COCCn1nnnc1C(c1ccccc1Cl)N1CCN(c2ccccc2OC)CC1 (stereo unspecified)
activation: -0.37%

O=C1/C(=C/c2coc3ccc(O)cc3c2=O)SC(=S)N1c1ccccc1
activation: 16.8%

O=C(c1cccs1)N1CCN(C(=O)N2CCOCC2)CC1
activation: -8.38%

O=[N+]([O-])c1cc(Cl)cc(/C=N/NC(=S)Nc2cc(S(=O)(=O)N3CCOCC3)ccc2Cl)c1O
activation: 77% (active)

CN1C(=O)c2ccccc2C(C(=O)NCCCN2CCCC2)C1c1c[nH]c2ccccc12 (stereo unspecified)
activation: -3%

CCn1c2ccccc2c2cc(NC(=O)Nc3ccc([N+](=O)[O-])cc3C)ccc21
activation: 11.8%

O=C(Nc1ccc2c(c1)CCC2)c1cccc(S(=O)(=O)Nc2ccccc2Cl)c1
activation: 3.19%

N#Cc1ccc(C(=O)Nc2nc(-c3cccs3)c(C(=O)C(F)(F)F)s2)cc1
activation: -33.9%
